Data on 17 compounds can be found in PubChem BioAssay.

The source made the active and inactive calls.

Experiment [1] in a line: binders of probe aFSTL3 on microarray, primary screen, stem cell growth factor project, biochemical, small-molecule microarray, fluorescence 635/667 (AID 1064).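 Note: measures binding of the biotinylated anti-FSTL3 antibody to printed compounds.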 Particulars: higher = more signal.
Experiment [2] can be described thus: binders from COS7 lysate, DM2A8 probe, primary screen, torsin A project, cell lysate, small-molecule microarray, fluorescence 635/667 (AID 1065). The following applies: higher = more signal, COS7 lysate expressing mutant human TOR1A.
The nature of experiment [3]: binders of probe aFGF2 on microarray, primary screen, stem cell growth factor project, biochemical, small-molecule microarray, fluorescence 635/667 (AID 1067).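 Note: measures binding of biotinylated aFGF2 protein to printed compounds on slides; z-score merges feature fluorescence and signal-to-noise across triplicate slides.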 The following applies: higher = more signal.
Experiment [4] can be described thus: binders of probe aFGF10 on microarray, primary screen, stem cell growth factor project, biochemical, small-molecule microarray, fluorescence 635/667 (AID 1071).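 Note: score merges 667 nm spot intensity and signal to noise from triplicate slides.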 The following applies: higher = more signal.
Experiment [5] addresses Neurogenic locus notch homolog protein 2 (Homo sapiens) (UniProt Q04721). The experiment can be described thus: Notch2 binders on small-molecule microarrays, primary screen, biochemical, small-molecule microarray, 635 nm fluorescence, stem cell growth factors (AID 1073). Particulars: Notch2 binding, higher = more signal.
The target of experiment [6] is Pro-neuregulin-1, membrane-bound isoform (Homo sapiens) (UniProt Q02297). The experiment in a line: NRG1 binders on small-molecule microarrays, primary screen, psychiatric disease protein project, biochemical, small-molecule microarray, fluorescence 635/667 (AID 1075).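 Note: score combines 667 nm spot fluorescence with signal to noise.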 The following applies: NRG1 binding, 635 nm fluorescence, higher = more signal.
Chain of Pro-neuregulin-1, membrane-bound isoform (Homo sapiens) (Q02297 whole entry, looked up, the tested form may be a part, canonical isoform): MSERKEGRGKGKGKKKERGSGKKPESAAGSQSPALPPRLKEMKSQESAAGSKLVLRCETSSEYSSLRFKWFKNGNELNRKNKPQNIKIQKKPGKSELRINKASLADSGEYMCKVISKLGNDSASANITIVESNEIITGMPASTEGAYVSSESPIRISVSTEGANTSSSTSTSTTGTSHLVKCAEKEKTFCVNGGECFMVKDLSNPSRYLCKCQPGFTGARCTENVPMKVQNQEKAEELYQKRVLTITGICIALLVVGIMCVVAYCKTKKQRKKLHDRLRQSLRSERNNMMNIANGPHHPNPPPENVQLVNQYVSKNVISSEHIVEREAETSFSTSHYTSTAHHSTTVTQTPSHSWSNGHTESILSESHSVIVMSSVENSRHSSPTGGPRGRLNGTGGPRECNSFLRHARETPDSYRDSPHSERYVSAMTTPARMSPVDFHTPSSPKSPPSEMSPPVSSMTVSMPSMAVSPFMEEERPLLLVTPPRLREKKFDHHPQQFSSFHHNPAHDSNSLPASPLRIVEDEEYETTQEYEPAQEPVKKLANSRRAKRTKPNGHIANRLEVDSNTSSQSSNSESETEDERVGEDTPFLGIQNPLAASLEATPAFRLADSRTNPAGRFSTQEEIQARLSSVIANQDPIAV
Experiment [7] deals with Neuregulin-1 EGF-like domain. The experiment in a line: binders of neuregulin-1 EGF-like domain, primary screen, biochemical, small-molecule microarray, 635 nm fluorescence (AID 1081).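 Note: binding of the protein to compounds printed on small-molecule microarray slides.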 Particulars: small-molecule microarray binding, higher = more signal.
Experiment [8] is described as follows: FRG1 promoter luciferase signal modulators, primary screen, FRG1 inhibition for FSHD, cell-based, C2C12 myotubes, firefly/Renilla luciferase, luminescence (AID 1084). Particulars: higher = more signal, called active from +8 up or from −8 down.
Experiment [9] in a line: binders of probe aFST on microarray, primary screen, stem cell growth factor project, biochemical, small-molecule microarray, fluorescence 635/667 (AID 1086).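 Note: score merges 667 nm fluorescence with signal-to-noise of each printed compound spot.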 Particulars: higher = more signal.
Experiment [10] in a line: binders of probe aHhip on microarray, primary screen, stem cell growth factor project, biochemical, small-molecule microarray, fluorescence 635/667 (AID 1087).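 Note: score merges spot fluorescence at 667nm with spot signal to noise ratio.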 Particulars: higher = more signal.

Chain of Neurogenic locus notch homolog protein 2 (Homo sapiens) (Q04721 whole entry, looked up, canonical isoform): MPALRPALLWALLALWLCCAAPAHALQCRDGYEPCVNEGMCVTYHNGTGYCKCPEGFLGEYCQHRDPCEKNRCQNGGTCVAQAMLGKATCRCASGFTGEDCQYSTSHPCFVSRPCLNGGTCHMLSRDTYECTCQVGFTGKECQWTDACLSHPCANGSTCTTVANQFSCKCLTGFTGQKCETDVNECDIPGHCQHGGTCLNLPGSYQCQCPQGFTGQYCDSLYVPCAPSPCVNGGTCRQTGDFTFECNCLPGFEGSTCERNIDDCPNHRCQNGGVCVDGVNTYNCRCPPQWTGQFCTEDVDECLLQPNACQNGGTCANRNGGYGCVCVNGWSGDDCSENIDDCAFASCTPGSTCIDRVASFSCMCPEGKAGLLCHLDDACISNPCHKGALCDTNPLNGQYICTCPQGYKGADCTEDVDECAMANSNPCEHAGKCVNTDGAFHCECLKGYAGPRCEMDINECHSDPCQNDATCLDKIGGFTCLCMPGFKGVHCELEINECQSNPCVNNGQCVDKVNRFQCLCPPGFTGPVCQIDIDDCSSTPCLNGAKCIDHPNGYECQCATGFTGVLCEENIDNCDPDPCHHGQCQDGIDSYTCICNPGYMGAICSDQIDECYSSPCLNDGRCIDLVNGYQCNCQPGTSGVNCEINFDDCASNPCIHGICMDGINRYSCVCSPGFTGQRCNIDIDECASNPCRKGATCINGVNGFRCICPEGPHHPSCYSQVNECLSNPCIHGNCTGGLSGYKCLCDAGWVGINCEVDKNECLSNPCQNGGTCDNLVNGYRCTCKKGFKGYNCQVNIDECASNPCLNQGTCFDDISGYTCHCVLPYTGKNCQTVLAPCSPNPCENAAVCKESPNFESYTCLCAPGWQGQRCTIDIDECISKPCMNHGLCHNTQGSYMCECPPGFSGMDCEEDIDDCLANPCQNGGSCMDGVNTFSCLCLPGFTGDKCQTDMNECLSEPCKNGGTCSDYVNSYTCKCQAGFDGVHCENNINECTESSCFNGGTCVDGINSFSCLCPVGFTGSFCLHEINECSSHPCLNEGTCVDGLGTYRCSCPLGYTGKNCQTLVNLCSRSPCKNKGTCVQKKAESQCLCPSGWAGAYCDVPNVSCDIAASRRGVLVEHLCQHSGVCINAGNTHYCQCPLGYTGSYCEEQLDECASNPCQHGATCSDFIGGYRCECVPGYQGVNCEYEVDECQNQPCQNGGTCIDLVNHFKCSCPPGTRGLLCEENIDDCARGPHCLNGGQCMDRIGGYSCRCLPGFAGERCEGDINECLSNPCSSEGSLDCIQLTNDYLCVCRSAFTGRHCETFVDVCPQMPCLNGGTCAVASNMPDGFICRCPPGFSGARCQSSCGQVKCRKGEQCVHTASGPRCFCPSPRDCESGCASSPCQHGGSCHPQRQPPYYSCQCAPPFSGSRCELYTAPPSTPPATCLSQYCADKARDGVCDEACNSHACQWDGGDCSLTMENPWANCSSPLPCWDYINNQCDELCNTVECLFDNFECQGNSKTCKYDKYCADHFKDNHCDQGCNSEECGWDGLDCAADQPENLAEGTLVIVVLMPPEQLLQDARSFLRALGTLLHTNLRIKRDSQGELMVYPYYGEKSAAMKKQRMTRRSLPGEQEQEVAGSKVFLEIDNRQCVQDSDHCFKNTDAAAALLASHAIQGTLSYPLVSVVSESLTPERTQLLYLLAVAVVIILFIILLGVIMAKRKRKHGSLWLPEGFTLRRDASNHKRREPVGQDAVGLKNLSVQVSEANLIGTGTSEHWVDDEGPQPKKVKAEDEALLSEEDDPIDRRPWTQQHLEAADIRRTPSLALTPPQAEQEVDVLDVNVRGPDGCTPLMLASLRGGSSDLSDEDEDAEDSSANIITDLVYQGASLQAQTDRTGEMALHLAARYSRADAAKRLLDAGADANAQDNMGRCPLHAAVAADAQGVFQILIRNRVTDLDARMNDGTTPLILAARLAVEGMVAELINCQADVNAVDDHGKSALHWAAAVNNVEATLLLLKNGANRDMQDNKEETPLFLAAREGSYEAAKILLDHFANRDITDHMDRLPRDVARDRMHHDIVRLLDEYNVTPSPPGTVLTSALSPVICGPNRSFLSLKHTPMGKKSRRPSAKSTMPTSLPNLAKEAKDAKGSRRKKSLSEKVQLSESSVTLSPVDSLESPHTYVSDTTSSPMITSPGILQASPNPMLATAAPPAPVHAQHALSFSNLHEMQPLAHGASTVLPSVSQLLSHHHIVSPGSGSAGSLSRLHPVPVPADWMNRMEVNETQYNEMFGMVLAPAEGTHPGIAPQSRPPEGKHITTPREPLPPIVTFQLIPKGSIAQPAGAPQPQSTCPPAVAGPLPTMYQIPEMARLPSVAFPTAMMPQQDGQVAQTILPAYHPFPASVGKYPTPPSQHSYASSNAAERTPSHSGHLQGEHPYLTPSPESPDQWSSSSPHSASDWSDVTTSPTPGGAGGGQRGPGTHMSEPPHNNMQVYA

For the compound `CCN1C(=O)[C@H]2[C@H]3[C@H](O)C=CC(=O)[C@@H]3CC[C@H]2C1=O`, the composite z-score in [1] was -0.456; in experiment [2], 0.236; in [3], -0.0744; in experiment [4], 0.393; in experiment [5] it was 0.602; in experiment [6], -0.132. The composite z-score in experiment [7] stood at 0.226; in experiment [9] it was 0.243; in experiment [10], 0.312. Further, the z-score in experiment [8] was 0.669 (inactive).

In the case of `COCCOC(=O)N1C(=O)[C@@]2(c3cc(C#Cc4ccc(OC)cc4)ccc31)[C@H](c1ccc(O)cc1)N1[C@H](c3ccccc3)[C@H](c3ccccc3)OC(=O)[C@H]1[C@@H]2C(N)=O`, the composite z-score in [1] was -0.513; in [2] it was 0.258; in experiment [3] it was -0.031; in [4], 0.602; in experiment [5] it was 1.35; in experiment [6], 1.17. Moreover, the composite z-score was determined as 1.26 in [7], 0.674 in experiment [9] and 0.291 in experiment [10]. In addition, in experiment [8], the z-score was 0.497 (inactive).

With `CO[C@@H]1COC(=O)[C@@H]2CCCN2C(=O)[C@@H](C)COC(=O)[C@H](COCc2ccccc2)NC(=O)CC=C[C@H]1C`, the composite z-score is -0.451 in [1]; 0.32 in experiment [2]; -0.112 in experiment [3]; 0.451 in experiment [4]; 0.433 in experiment [5]; 0.101 in [6]. Also, the results for the composite z-score in [7], in [9] and in experiment [10] were 0.253, 0.79 and -0.0645, respectively. For the same compound, the z-score in experiment [8] is -0.0485 (inactive).

Take `CO[C@H]1COC(=O)[C@@H]2CCCN2C(=O)CC=C[C@@H](C)[C@H](OC)COC(=O)CC=C[C@@H]1C`: the composite z-score in experiment [1] was -0.57; in [2], 1.62; in [3], -0.163; in [4] it was -0.0218; in [5], -0.256; in experiment [6], -0.796. The composite z-score in experiment [7] was determined as 0.659; in experiment [9], 0.152; in experiment [10], 0.176. Also, in experiment [8], the z-score is -1.1 (inactive).

For `Cc1cc2c(nc1C)CCCN2CC(O)CN1CCN(C)CC1` (stereo not given), the composite z-score stood at 0.499 in experiment [1]; 0.382 in [2]; 0.0138 in [3]; 0.575 in experiment [4]; 0.273 in experiment [5]; 0.462 in experiment [6]. Moreover, the composite z-score in experiment [7] was found to be 0.346; in experiment [9], 0.758; in [10], 0.744. The z-score in experiment [8] was -0.323 (inactive).

As for `C[C@H]1CC[C@@H](C(=O)O)N[C@@H]1c1ccc(C#CCN(C)C)cc1`, the composite z-score is -0.326 in [1]; 0.451 in experiment [2]; -0.0943 in experiment [3]; 0.185 in experiment [4]; 0.608 in experiment [5]; 0.115 in experiment [6]. The composite z-score in experiment [7] was 0.0934; in experiment [9], 0.629; in experiment [10], -0.119. Moreover, the z-score in experiment [8] is -0.794 (inactive).

On to `O=C1[C@H]2[C@H]3[C@H](O)[C@H](O)CC(=NO[C@@H]4O[C@H](CO)[C@@H](O)[C@H](O)[C@H]4O)[C@@H]3CC[C@H]2C(=O)N1c1ccc(F)cc1F`, for which the composite z-score was -0.383 in experiment [1]; 1.17 in experiment [2]; -0.125 in [3]; 0.442 in experiment [4]; 0.482 in experiment [5]; -0.141 in [6]. The composite z-score in experiment [7] came to 0.386; in [9], 0.0076; in [10], 0.2. For the same compound, the z-score in experiment [8] is 1.06 (inactive).

Consider `CO[C@H]1COC(=O)CC=C[C@H](C)[C@@H](NS(=O)(=O)c2ccc(C)cc2)COC(=O)CC=C[C@@H]1C`, for which the composite z-score in experiment [1] was -0.599; in experiment [2] it was 0.871; in experiment [3], -0.134; in [4], 0.339; in experiment [5], 0.381; in experiment [6], -0.425. The results for the composite z-score in experiment [7], in experiment [9] and in experiment [10] were -0.377, -0.197 and -0.0994, respectively. In addition, the z-score in [8] is -1.15 (inactive).

Consider `COc1ccc(OC[C@H]2Cc3c(-c4ccccc4)nc4c(c3CO2)CN(CCOc2ccccc2)CC4)cc1`, for which the composite z-score in [1] is -0.133; in experiment [2] it was 0.228; in experiment [3], -0.172; in experiment [4], 0.79; in experiment [5], 1.16; in experiment [6] it was 0.679. Besides, the figures for the composite z-score in experiment [7], in experiment [9] and in [10] were 1.11, 0.491 and -0.0618, respectively. In addition, in experiment [8], the z-score is 0.114 (inactive).

As to `COC(=O)[C@@H]1N=C(c2ccc(OCCCO)cc2)O[C@@H]1c1ccccc1N=[N+]=[N-]`, the composite z-score in [1] was 1.64; in [2] it was 0.308; in experiment [3] it was -0.006; in experiment [4] it was -0.282; in [5], 0.124; in [6], 1.79. Besides, the results for the composite z-score in experiment [7], in [9] and in experiment [10] were 1.18, 0.864 and 0.189, respectively. In addition, in experiment [8], the z-score was 3.42 (inactive).

For `CCN1C(=O)[C@H]2[C@H]3[C@H](O)[C@H](O)CC(=NO[C@@H]4O[C@H](CO)[C@@H](O)[C@H](O)[C@H]4O)[C@@H]3CC[C@H]2C1=O`, the composite z-score in [1] was -0.0837; in experiment [2], 0.0566; in experiment [3], -0.211; in experiment [4] it was -0.078; in experiment [5], -1.21; in [6], 0.485. In addition, the results for the composite z-score in [7], in experiment [9] and in experiment [10] were -1.11, -0.402 and 0.354, respectively. The z-score in experiment [8] is 0.183 (inactive).

As for `CCOC(=O)C1=CC[C@H]2C(=O)N(CC)C(=O)[C@@H]12`, the composite z-score in experiment [1] is -0.537; in experiment [2], 0.448; in experiment [3], -0.0715; in [4], 0.772; in experiment [5] it was 0.937; in experiment [6] it was 0.98. Besides, the composite z-score in experiment [7] came out at 1.11; in [9] it was 0.406; in [10], 0.176. In addition, the z-score in experiment [8] was 0.937 (inactive).

For `O=C1c2ccccc2[C@@]2(Cc3ccccc3N(C3CC3)C2=O)[C@H](c2ccc(CO)cc2)N1Cc1ccccc1C(F)(F)F`, the composite z-score in [1] was 0.748; in [2] it was -0.686; in experiment [3], -0.0507; in [4] it was 0.157; in experiment [5], -1.11; in experiment [6], 0.809. In addition, the composite z-score in experiment [7] was -0.0465; in experiment [9] it was -0.0438; in experiment [10], 0.151. The z-score in experiment [8] is -0.455 (inactive).

For `Cc1ccc(S(=O)(=O)N[C@@H]2COC(=O)[C@H](C)COC(=O)CC=C[C@H]2C)cc1`, the composite z-score is -0.618 in experiment [1]; 0.133 in experiment [2]; -0.121 in experiment [3]; 0.305 in experiment [4]; -0.0058 in experiment [5]; -0.0185 in experiment [6]. Besides, the composite z-score in [7] is -0.228; in experiment [9] it was -0.0468; in [10], 0.176. The z-score in experiment [8] is -0.564 (inactive).

For the compound `CO[C@@H]1COC(=O)CC=C[C@@H](C)[C@@H]2C=C[C@H](O)[C@@H](COC(=O)CCC[C@H]1C)O2`, the composite z-score in [1] was -0.29; in experiment [2] it was 1.11; in experiment [3], -0.146; in experiment [4], -0.14; in experiment [5] it was -0.117; in experiment [6] it was -0.582. Besides, the composite z-score in [7] is -0.167; in experiment [9], 0.246; in experiment [10] it was -0.261. In addition, in [8], the z-score was -0.414 (inactive).

For `COC(=O)CC=C[C@@H](C)[C@@H](C=NO[C@@H](C)c1cc(-c2c(C)cc(C)cc2C)no1)OC`, the composite z-score in experiment [1] was 1.46; in experiment [2], -1.99; in experiment [3], -0.159; in experiment [4], -0.806; in [5], -1.69; in [6], -0.674. The composite z-score was -0.714 in [7], -0.358 in experiment [9] and -0.0672 in experiment [10]. Moreover, the z-score in [8] is 0.8 (inactive).

For `CCOC(=O)NN=C1C[C@@H](O)[C@@H](O)[C@@H]2[C@@H]3C(=O)N(C4CCCCC4)C(=O)[C@@H]3CC[C@@H]12`, the composite z-score is -0.236 in experiment [1]; 0.584 in experiment [2]; -0.194 in [3]; 0.469 in experiment [4]; 0.489 in experiment [5]; -0.123 in experiment [6]. Besides, the figures for the composite z-score in [7], in [9] and in experiment [10] were -0.424, 0.554 and -0.132, respectively. For the same compound, the z-score in experiment [8] is -0.371 (inactive).
